# Data as given in PubChem BioAssay.
# Activity calls are given as the source filed them. Unless noted, the rule behind the calls is not given here.
# Experiments:
# [1] = tested on: Wnt5a (protein binding on small-molecule microarray); assay: small molecules binding Wnt5a protein – biophysical, small-molecule microarray, 635/667 nm fluorescence, primary screen (AID 1142); details: 635 nm fluorescence, higher = more signal;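 note: fluorescence read at 667 nm with signal to noise per printed feature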
# [2] = ATP-based viability of Huh7 replicon cells – cell-based, CellTiter-Glo luminescence, basal, 48 h, cytotoxicity control for HCV replication inhibitor project, primary screen (AID 1143); details: higher = more signal, called active from +8 up or from −8 down;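 note: Huh7 hepatoma cells carrying a hepatitis C replication reporter with no stimulus; test concentration not given here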
# [3] = Pseudomonas biofilm growth suppression – PAO1 strain, BacTiter-Glo luminescence, LB-PBS, primary screen (AID 1144); details: P. aeruginosa PAO1 biofilm, 12 h, higher = more signal
# [4] = basal CRE-LacZ reporter activity in PC12 – cell-based, unstimulated, primary screen (AID 1145); details: no forskolin, luminescence, 4.5 h, higher = more signal, called active from +8 up or from −8 down
# [5] = forskolin-driven CRE-LacZ activity in PC12 – cell-based, CRE-LacZ reporter, forskolin-stimulated, primary screen (AID 1146); details: luminescence, 4.5 h, higher = more signal, called active from +8 up or from −8 down;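 note: PC12 cells with 6xCRE LacZ reporter stimulated by forskolin 10 µM; beta-galactosidase reporter signal reflecting CREB driven transcription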
# [6] = biological target: Streptavidin (Streptomyces avidinii) (UniProt P22629); assay: compounds binding control protein streptavidin – biophysical, small-molecule microarray, 635/667 nm fluorescence, artefact control for SMM compound annotation, primary screen (AID 1147); details: higher = more signal;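 note: signal reflects streptavidin binding to arrayed compounds as a control protein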
# [7] = probe aInhba binding on compound microarray – biochemical, small-molecule microarray, 635/667 nm fluorescence, primary screen (AID 1148); details: higher = more signal;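 note: score merges 667nm spot fluorescence with signal-to-noise for antibody binding to printed compounds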
# Torsin-1A (Homo sapiens) [8] = biological target: Torsin-1A (Homo sapiens) (UniProt O14656); assay: TOR1A wild-type binding on microarray – cell lysate, small-molecule microarray, lysate, 635/667 nm, primary screen (AID 1149); details: COS7 hTOR1A-WT lysate, 635 nm fluorescence, higher = more signal
# Torsin-1A (Homo sapiens) [9] = biological target: Torsin-1A (Homo sapiens) (UniProt O14656); assay: torsin A mutant lysate binding on microarrays – cell lysate, small-molecule microarray, COS7 lysate, 635/667 nm fluorescence, primary screen (AID 1150); details: COS7 hTOR1A mutant lysate, 635 nm fluorescence, higher = more signal;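 note: score pools 667 nm emission and signal to noise measuring lysate protein binding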
# [10] = tested on: Sonic hedgehog protein (Shh); assay: Sonic hedgehog microarray binding compounds – biochemical, small-molecule microarray, 635/667 nm fluorescence, primary screen (AID 1151); details: 635 nm fluorescence, higher = more signal;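 note: Shh protein binding to compounds spotted on small-molecule microarray slides; score combines spot fluorescence intensity with signal-to-noise across triplicate slides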
# [11] = optical density shifts of acrAB sulA E. coli – strain DRC41, OD650, 48 h, E. coli filamentation inducer project, primary screen (AID 1152); details: higher = more signal, called active from +8 up or from −8 down;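 note: E. coli MC1000 strain DRC41 lacking acrAB efflux pump and sulA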
# [12] = probe aLefty1 binding on compound microarray – biochemical, small-molecule microarray, 635/667 nm fluorescence, primary screen (AID 1153); details: higher = more signal;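 note: score merges spot fluorescence with signal-to-noise ratio from the scanned slide images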
# [13] = plasmodial surface anion channel blockers, osmotic lysis – cell-based, P. falciparum Indochina, OD700, 1 h, primary screen (AID 1154); details: P. falciparum Indochina infected RBC osmotic lysis, higher = more signal, called active from +8 up or from −8 down
# [14] = plasmodial surface anion channel blockers, osmotic lysis – cell-based, P. falciparum Indochina, OD700, 2 h, primary screen (AID 1155);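 note: lysis reports solute entry through the parasite surface anion channel PSAC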; details: P. falciparum Indochina infected erythrocytes, higher = more signal, called active from +8 up or from −8 down
# [15] = changes in parasitized red cell lysis, either direction – P. falciparum Indochina, OD700, 3 h, PSAC antagonist project, primary screen (AID 1156); details: P. falciparum-infected erythrocytes, osmotic lysis, higher = more signal, called active from +8 up or from −8 down
# [16] = plasmodial surface anion channel blockers, osmotic lysis – cell-based, P. falciparum Indochina, OD700, 18 h, primary screen (AID 1157); details: P. falciparum Indochina infected erythrocytes, osmotic lysis OD700, 18 h; higher = more signal, called active from +8 up or from −8 down
# [17] = S6 kinase pathway phospho-S6 level changes – cell-based, A549, cytoblot, luminescence, serum-stimulated, primary screen (AID 1158); details: 5 h, higher = more signal;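 note: serum-stimulated A549 lung adenocarcinoma cells; signal is phosphorylated S6 detected by cytoblot immunostaining with HRP secondary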
# [18] = biological target: NADPH oxidase 2 (Homo sapiens) (UniProt P04839); assay: compounds shifting NOX2 Amplex Red fluorescence – cell-based, HEK293-NOX2, PMA-stimulated, NOX inhibitor project, primary screen (AID 1159); details: 45 min, higher = more signal, called active from +8 up or from −8 down; note: test concentration not given here
# [19] = biological target: NADPH oxidase 4 (Homo sapiens) (UniProt Q9NPH5); assay: compounds shifting NOX4 Amplex Red fluorescence – cell-based, HEK293-NOX4, tetracycline-induced, NOX inhibitor project, primary screen (AID 1160); details: HEK293-NOX4, Amplex Red H2O2 fluorescence, 45 min; higher = more signal, called active from +8 up or from −8 down
# [20] = biological target: NADPH oxidase 5 (Homo sapiens) (UniProt Q96PH1); assay: compounds shifting NOX5 Amplex Red fluorescence – cell-based, HEK293-NOX5, NOX inhibitor project, primary screen (AID 1161); details: HEK293-NOX5, ionomycin, 45 min, higher = more signal
# Sequence of NADPH oxidase 5 (Homo sapiens) (Q96PH1 whole entry, looked up): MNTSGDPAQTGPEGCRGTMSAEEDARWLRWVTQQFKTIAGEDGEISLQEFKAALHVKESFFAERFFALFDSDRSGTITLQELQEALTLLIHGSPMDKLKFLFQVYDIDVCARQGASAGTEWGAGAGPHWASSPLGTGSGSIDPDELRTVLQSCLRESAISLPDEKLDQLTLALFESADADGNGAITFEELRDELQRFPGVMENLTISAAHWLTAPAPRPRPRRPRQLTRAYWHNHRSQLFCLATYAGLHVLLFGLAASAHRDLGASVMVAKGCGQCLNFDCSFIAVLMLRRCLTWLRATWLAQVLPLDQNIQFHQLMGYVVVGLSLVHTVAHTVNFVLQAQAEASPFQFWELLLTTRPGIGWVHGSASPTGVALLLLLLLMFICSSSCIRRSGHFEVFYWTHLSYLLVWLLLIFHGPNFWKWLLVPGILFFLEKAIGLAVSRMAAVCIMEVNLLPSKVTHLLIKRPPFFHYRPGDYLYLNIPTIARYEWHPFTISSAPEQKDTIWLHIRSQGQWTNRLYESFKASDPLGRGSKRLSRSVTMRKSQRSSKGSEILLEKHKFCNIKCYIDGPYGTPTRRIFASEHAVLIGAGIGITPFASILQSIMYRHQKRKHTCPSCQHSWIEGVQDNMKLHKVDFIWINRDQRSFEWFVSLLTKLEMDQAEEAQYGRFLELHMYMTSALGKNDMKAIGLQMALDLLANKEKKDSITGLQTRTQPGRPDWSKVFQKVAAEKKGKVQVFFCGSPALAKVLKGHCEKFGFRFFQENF
# Sequence of Torsin-1A (Homo sapiens) (O14656 whole entry, looked up): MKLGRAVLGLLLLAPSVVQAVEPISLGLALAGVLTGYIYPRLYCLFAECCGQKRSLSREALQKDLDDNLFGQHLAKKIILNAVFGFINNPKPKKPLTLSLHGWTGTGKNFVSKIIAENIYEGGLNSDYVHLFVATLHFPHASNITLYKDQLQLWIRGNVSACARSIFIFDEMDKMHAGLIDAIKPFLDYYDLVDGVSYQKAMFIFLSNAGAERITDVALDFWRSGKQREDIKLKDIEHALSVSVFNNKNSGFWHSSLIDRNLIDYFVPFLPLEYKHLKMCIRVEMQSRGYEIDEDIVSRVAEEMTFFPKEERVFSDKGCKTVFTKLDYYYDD
# Sequence of Streptavidin (Streptomyces avidinii) (P22629 whole entry, looked up): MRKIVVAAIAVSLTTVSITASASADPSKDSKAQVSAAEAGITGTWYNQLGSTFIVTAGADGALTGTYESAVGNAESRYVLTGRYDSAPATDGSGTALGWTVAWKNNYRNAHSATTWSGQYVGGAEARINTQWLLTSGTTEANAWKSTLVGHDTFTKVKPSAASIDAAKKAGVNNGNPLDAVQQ
# Sequence of NADPH oxidase 4 (Homo sapiens) (Q9NPH5 whole entry, looked up): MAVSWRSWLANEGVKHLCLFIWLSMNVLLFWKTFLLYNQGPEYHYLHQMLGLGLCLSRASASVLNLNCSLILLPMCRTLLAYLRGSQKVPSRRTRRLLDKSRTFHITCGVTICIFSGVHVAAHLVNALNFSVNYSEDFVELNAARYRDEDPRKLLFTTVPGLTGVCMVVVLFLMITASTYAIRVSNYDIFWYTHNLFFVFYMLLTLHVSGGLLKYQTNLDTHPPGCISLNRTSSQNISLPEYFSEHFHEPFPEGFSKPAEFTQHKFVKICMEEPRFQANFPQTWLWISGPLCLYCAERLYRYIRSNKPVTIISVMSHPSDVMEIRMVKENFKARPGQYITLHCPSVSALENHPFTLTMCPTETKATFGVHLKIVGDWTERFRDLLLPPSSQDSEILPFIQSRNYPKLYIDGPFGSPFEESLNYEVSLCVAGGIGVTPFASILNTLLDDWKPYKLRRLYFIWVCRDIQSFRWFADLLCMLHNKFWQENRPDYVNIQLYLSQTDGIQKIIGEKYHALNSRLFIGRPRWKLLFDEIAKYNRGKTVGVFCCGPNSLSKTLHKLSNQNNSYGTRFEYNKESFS
# Sequence of NADPH oxidase 2 (Homo sapiens) (P04839 whole entry, looked up): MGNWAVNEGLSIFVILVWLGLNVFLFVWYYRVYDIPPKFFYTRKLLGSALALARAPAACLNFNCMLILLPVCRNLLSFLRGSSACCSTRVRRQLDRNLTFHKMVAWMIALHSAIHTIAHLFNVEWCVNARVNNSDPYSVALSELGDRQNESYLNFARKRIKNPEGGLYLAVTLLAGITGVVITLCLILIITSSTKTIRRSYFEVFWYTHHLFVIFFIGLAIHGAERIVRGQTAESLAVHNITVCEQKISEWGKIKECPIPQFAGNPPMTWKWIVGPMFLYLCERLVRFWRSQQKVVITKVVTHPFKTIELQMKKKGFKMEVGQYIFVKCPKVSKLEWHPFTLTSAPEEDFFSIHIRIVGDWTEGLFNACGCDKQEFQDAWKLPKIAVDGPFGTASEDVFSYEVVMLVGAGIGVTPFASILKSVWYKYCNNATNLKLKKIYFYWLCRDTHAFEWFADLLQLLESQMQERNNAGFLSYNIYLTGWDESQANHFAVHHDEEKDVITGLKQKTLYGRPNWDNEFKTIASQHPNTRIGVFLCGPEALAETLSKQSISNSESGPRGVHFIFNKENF
SMILES,composite z-score [1],z-score [2],z-score [3],z-score [4],z-score [5],composite z-score [6],composite z-score [7],composite z-score (Torsin-1A (Homo sapiens) [8]),composite z-score (Torsin-1A (Homo sapiens) [9]),composite z-score [10],z-score [11],composite z-score [12],z-score [13],z-score [14],z-score [15],z-score [16],z-score [17],z-score [18],z-score [19],z-score [20]
CC(C)(C)N1CC=CC23O[C@@H]4C=CCCOC(=O)C4[C@H]2C(=O)N(CCCO)[C@@H]3C1=O (stereo not given in full),-0.213,-2.5 (inactive),-0.93 (inactive),0.451 (inactive),-0.178 (inactive),-1.33,-0.23,-0.253,-0.663,0.398,0.471 (inactive),-0.289,0.595 (inactive),-1.01 (inactive),0.79 (inactive),-1.49 (inactive),0.682,-2.85 (inactive),-2.02 (inactive),-0.648
COC(=O)C(CC#Cc1ccc2c(c1)[C@]1(C(=O)N2)[C@H](C(=O)N2CCc3cc(OC)c(OC)cc3C2)[C@H]2C(=O)O[C@H](c3ccccc3)[C@H](c3ccccc3)N2[C@@H]1c1ccc(OCCO)cc1)C(=O)OC,0.5,-0.201 (inactive),-0.895 (inactive),0.865 (inactive),-0.474 (inactive),1.28,0.246,1.28,0.251,1.64,0.408 (inactive),0.546,6.17 (inactive),2.37 (inactive),1.15 (inactive),1.28 (inactive),0.237,1.26 (inactive),0.487 (inactive),1.32
CC(C)c1ccc(NN2C(C(O)c3ccccn3)C=CC3C(=O)N(c4ccccc4)C(=O)C32)cc1 (stereo not given),1.01,0.0489 (inactive),-0.997 (inactive),0.0501 (inactive),0.792 (inactive),0.608,0.46,1.55,2.09,1.98,-0.701 (inactive),0.595,7.66 (inactive),1.4 (inactive),2.42 (inactive),1.64 (inactive),-0.336,-1.2 (inactive),-3.57 (inactive),-3.05
COCC(=C=CC[C@@H](O)c1ccccc1OCCO)C[C@@H](O)COCc1ccccc1,0.561,-1.43 (inactive),-0.137 (inactive),8.9 (active),-1.46 (inactive),-0.236,0.799,1.26,0.717,0.709,2.01 (inactive),0.455,6.15 (inactive),-0.29 (inactive),0.66 (inactive),-1.22 (inactive),0.719,0.547 (inactive),1.31 (inactive),-1.66
CC(=O)NCCCC[C@@H]1NC(=O)[C@H]2C[C@@H](C(=O)NCCCCCN)[C@@H](c3cccc(OCCO)c3)N2C1=O,0.292,-0.532 (inactive),0.00194 (inactive),-0.675 (inactive),-1.44 (inactive),0.688,-0.102,0.455,0.0709,-0.0725,2.39 (inactive),0.262,1.15 (inactive),-1.08 (inactive),1.9 (inactive),-1.98 (inactive),1.36,0.0821 (inactive),0.793 (inactive),0.875
COC(=O)[C@@]1(Cc2ccc(OC)cc2)[C@H]2c3cc(C(=O)N(C)C)n(Cc4cc(C)n(C)n4)c3C[C@H]2CN1C(=O)c1ccccc1,0.982,-0.753 (inactive),0.329 (inactive),0.19 (inactive),2.65 (inactive),0.462,0.229,0.638,0.67,-0.797,-1.82 (inactive),0.396,2.11 (inactive),0.498 (inactive),1.45 (inactive),0.544 (inactive),0.355,0.27 (inactive),-1.52 (inactive),-3.56
COc1ccc(C#Cc2ccc3c(c2)[C@]2(C(=O)N3)[C@H](c3ccc(OCCO)cc3)N3[C@H](c4ccccc4)[C@H](c4ccccc4)OC(=O)[C@H]3[C@@H]2C(=O)N2CCN(c3ncccn3)CC2)cc1,0.0992,-3.47 (inactive),-0.385 (inactive),0.0653 (inactive),-0.239 (inactive),0.819,-0.0521,0.433,0.374,0.666,2.34 (inactive),0.0436,3.2 (inactive),0.964 (inactive),-1.48 (inactive),-0.856 (inactive),0.379,1.15 (inactive),0.706 (inactive),1.34
CO[C@H]1O[C@H](CO)[C@@H](OC(=O)Nc2ccc(C(F)(F)F)cc2)[C@H](OC(=O)Nc2ccccc2)[C@H]1OC(=O)Nc1ccccc1,0.71,-5.9 (inactive),-0.109 (inactive),3.11 (inactive),-1.51 (inactive),1.22,0.3,0.386,0.183,1.2,-1.41 (inactive),1.14,4.63 (inactive),1.22 (inactive),-2.03 (inactive),0.887 (inactive),0.121,-5.31 (inactive),-1.39 (inactive),-1.85
